Laboratory results taken from the supplement of paper PMC10849652.
Targets with a hit are over-represented here; the source holds about 8,800 in all. About 0.5% of all pairs of compound and target were hits.

How the values were obtained:
Assay in all cases: log2 fold change, soluble protein after heating vs DMSO (PISA); higher = thermal stabilisation; K562 lysate, 10 uM; active = over 0.2 and 3.5 SD of the protein, either way, in both replicates (recomputed)
erlotinib = compound: C#Cc1cccc(Nc2ncnc3cc(OCCOC)c(OCCOC)cc23)c1 [erlotinib]
How it was run: (§1)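 The values are log-two fold changes in thermal stability compared with solvent controls and come from duplicates. They were obtained by TMTpro 16plex LC-MS/MS, with channel sums equalised, on the supernatant after 21,000xg for 90 min. That supernatant came from crude K562 extract at 1 mg/mL protein treated with 10 μM compound for 30 min, heated for 3 min across 48°C-58°C, pooled and brought to 0.5% NP-40 at 4°C.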

[1] = compound: C/C(=N\NC(=O)C1=CC(=CC=C1)S(=O)(=O)N2CCOCC2)/C3=C(C=CC(=C3)Cl)O
How it was run: as §1

[2] = compound: C1=CC(=CC=C1C2=NC3=C(N2)C=C(C=C3)C(=O)N)OC4=CC=C(C=C4)Cl
How it was run: as §1

[3] = compound: C1=CC2=C(C=CC(=C2)/C=C\3/C(=O)NC(=NCC4=CC=CS4)S3)N=C1
How it was run: as §1

[4] = compound: C1=CC2=NC=CN=C2C=C1/C=C/3\C(=O)NC(=O)S3
How it was run: as §1

[5] = compound: C1=CC=C(C=C1)C2=NC(=C(N2)C3=CC=NC=C3)C4=CC(=C(C=C4)Cl)O
How it was run: as §1

[6] = compound: C1=CC=C2C(=C1)C3=NNC4=CC=CC(=C43)C2=O
How it was run: as §1

[7] = compound: C1CCN(C1)C(=O)NC2=CC=CC(=C2)NC3=NC=C(C(=N3)NCCC4=CN=CN4)Br
How it was run: as §1

[8] = compound: C1CN(CCC1(CC2=CC=C(C=C2)Cl)N)C3=NC=NC4=C3C=CN4
How it was run: as §1

IRAK-1-4 Inhibitor I = compound: C1COCCN1CCN2C3=CC=CC=C3N=C2NC(=O)C4=CC(=CC=C4)[N+](=O)[O-] [IRAK-1-4 Inhibitor I]
How it was run: as §1

ibrutinib = compound: C=CC(=O)N1CCC[C@@H](n2nc(-c3ccc(Oc4ccccc4)cc3)c3c(N)ncnc32)C1 [ibrutinib]
How it was run: as §1

[9] = compound: CC(=O)c1cnc2ccc(-c3cc(Cl)c(O)c(Cl)c3)nc2c1N[C@H]1CC[C@H](CN(C)C)CC1
How it was run: as §1

ralimetinib = compound: CC(C)(C)Cn1c(N)nc2ccc(-c3[nH]c(C(C)(C)C)nc3-c3ccc(F)cc3)nc21 [ralimetinib]
How it was run: as §1

[10] = compound: CC(C)(O)CC(=O)NCCn1ccc2ncnc(Nc3ccc(Oc4cccc(C(F)(F)F)c4)c(Cl)c3)c21
How it was run: as §1

[11] = compound: CC(C)C1=C2N=C(C=C(N2N=C1)NCC3=CC=CC=C3)NCCCCCCN
How it was run: as §1

[12] = compound: CC1=C(C(CC(=O)N1)C2=CC=C(C=C2)C(F)(F)F)C(=O)NC3=C(C=C4C(=C3)C=NN4)F
How it was run: as §1

[13] = compound: CC1=C(C2=C(C=C1)C(=O)C3=CC=CC=C3N2CCCN)C
How it was run: as §1

[14] = compound: CC1=C(C=C(C=C1)NC(=O)C2=CC(=CC=C2)C(C)(C)C#N)NC3=CC4=C(C=C3)N=CN(C4=O)C
How it was run: as §1

[15] = compound: CC1=C(C=C(C=C1)NC(=O)C2=CC(=CC=C2)N(C)C)NC(=O)C3=CC=C(C=C3)O
How it was run: as §1

[16] = compound: CC1=CC=C(C=C1)SC2=C3C=C(SC3=CN=C2)C(=O)N
How it was run: as §1

Measured: log2 fold change

XPNPEP1 isoform 3 (UniProt Q9NQW7)
inactive: erlotinib -0.001 | [1] 0.023 | [2] -0.019 | [3] 0.001 | [4] -0.007 | [5] -0.005 | [6] -0.011 | [7] -0.006 | [8] 0.005 | IRAK-1-4 Inhibitor I 0.009 | ibrutinib 0.012 | [9] -0.007 | ralimetinib 0.017 | [10] -0.026 | [11] -0.009 | [12] 0.007 | [13] -0.026 | [14] -0.025 | [15] -0.005 | [16] 0.002

ZDHHC18 (UniProt Q9NUE0)
inactive: erlotinib 0.265 | [1] -0.057 | [2] -0.371 | [3] -0.052 | [4] -0.135 | [5] 0.004 | [6] 0.038 | [7] -0.022 | [8] 0.075 | IRAK-1-4 Inhibitor I 0.13 | ibrutinib -0.103 | [9] 0.057 | ralimetinib 0.093 | [10] -0.017 | [11] -0.137 | [12] 0.019 | [13] 0.209 | [14] -0.022 | [15] 0.073 | [16] -0.01

VPS4A (UniProt Q9UN37)
inactive: erlotinib 0.051 | [1] 0.005 | [2] -0.076 | [3] 0.043 | [4] -0.014 | [5] -0.017 | [6] -0.15 | [7] 0.029 | [8] -0.037 | IRAK-1-4 Inhibitor I -0.037 | ibrutinib 0.001 | [9] 0 | ralimetinib 0.013 | [10] 0.035 | [11] 0 | [12] -0.035 | [13] -0.046 | [14] -0.039 | [15] 0.045 | [16] 0.025

VPS18 (UniProt Q9P253)
inactive: erlotinib 0.018 | [1] 0.056 | [2] -0.032 | [3] -0.021 | [4] -0.016 | [5] 0.051 | [6] -0.076 | [7] -0.017 | [8] 0.053 | IRAK-1-4 Inhibitor I -0.034 | ibrutinib -0.007 | [9] -0.026 | ralimetinib 0.038 | [10] -0.065 | [11] -0.022 | [12] 0.004 | [13] -0.046 | [14] -0.004 | [15] -0.041 | [16] 0.009

XPO6 (UniProt Q96QU8)
inactive: erlotinib 0.091 | [1] -0.024 | [2] -0.028 | [3] 0.031 | [4] -0.012 | [5] -0.003 | [6] -0.072 | [7] -0.007 | [8] -0.028 | IRAK-1-4 Inhibitor I 0.003 | ibrutinib -0.013 | [9] 0.018 | ralimetinib 0.006 | [10] -0.006 | [11] -0.033 | [12] -0.003 | [13] -0.024 | [14] 0.028 | [15] 0.062 | [16] -0.006

VAV1 (UniProt P15498)
inactive: erlotinib 0.02 | [1] 0.081 | [2] -0.022 | [3] 0.001 | [4] -0.043 | [5] 0.037 | [6] -0.082 | [7] -0.004 | [8] -0.002 | IRAK-1-4 Inhibitor I -0.009 | ibrutinib -0.057 | [9] 0.054 | ralimetinib 0.083 | [10] -0.042 | [11] 0.009 | [12] -0.004 | [13] -0.034 | [14] -0.078 | [15] 0.046 | [16] 0.082

UTP3 (UniProt Q9NQZ2)
Sequence of UniProt Q9NQZ2 (Q9NQZ2 whole entry, looked up): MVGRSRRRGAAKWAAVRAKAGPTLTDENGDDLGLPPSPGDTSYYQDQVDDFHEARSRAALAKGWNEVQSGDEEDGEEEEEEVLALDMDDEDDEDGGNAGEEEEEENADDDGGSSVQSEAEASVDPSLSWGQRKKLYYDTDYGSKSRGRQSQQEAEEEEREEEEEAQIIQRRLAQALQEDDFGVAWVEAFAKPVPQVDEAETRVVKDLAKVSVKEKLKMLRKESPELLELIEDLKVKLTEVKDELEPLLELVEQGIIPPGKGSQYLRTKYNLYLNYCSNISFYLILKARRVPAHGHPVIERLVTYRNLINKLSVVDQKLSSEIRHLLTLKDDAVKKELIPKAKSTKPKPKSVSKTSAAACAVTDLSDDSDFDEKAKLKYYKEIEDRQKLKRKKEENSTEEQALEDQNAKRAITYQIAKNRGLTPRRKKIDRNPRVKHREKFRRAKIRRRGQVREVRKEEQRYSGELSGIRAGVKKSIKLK
inactive: erlotinib -0.051 | [1] -1.41 | [2] -0.088 | [3] -0.063 | [4] -0.039 | [5] -0.018 | [6] 0.021 | [7] -0.067 | [8] -0.09 | IRAK-1-4 Inhibitor I -0.041 | ibrutinib 0.053 | [9] 0.001 | ralimetinib 0.055 | [10] -0.051 | [11] -0.058 | [12] 0.026 | [13] -0.123 | [14] -0.016 | [15] -0.023 | [16] -0.018

WDR62 isoform 4 (UniProt O43379)
inactive: erlotinib 0.017 | [1] -0.027 | [2] -0.018 | [3] -0.007 | [4] -0.012 | [5] 0.017 | [6] -0.052 | [7] 0.024 | [8] -0.008 | IRAK-1-4 Inhibitor I 0.011 | ibrutinib -0.023 | [9] 0.027 | ralimetinib 0.013 | [10] -0.051 | [11] -0.007 | [12] 0.033 | [13] -0.016 | [14] 0.023 | [15] -0.002 | [16] -0.029

ZZEF1 (UniProt O43149)
Sequence of UniProt O43149 (O43149 whole entry, looked up): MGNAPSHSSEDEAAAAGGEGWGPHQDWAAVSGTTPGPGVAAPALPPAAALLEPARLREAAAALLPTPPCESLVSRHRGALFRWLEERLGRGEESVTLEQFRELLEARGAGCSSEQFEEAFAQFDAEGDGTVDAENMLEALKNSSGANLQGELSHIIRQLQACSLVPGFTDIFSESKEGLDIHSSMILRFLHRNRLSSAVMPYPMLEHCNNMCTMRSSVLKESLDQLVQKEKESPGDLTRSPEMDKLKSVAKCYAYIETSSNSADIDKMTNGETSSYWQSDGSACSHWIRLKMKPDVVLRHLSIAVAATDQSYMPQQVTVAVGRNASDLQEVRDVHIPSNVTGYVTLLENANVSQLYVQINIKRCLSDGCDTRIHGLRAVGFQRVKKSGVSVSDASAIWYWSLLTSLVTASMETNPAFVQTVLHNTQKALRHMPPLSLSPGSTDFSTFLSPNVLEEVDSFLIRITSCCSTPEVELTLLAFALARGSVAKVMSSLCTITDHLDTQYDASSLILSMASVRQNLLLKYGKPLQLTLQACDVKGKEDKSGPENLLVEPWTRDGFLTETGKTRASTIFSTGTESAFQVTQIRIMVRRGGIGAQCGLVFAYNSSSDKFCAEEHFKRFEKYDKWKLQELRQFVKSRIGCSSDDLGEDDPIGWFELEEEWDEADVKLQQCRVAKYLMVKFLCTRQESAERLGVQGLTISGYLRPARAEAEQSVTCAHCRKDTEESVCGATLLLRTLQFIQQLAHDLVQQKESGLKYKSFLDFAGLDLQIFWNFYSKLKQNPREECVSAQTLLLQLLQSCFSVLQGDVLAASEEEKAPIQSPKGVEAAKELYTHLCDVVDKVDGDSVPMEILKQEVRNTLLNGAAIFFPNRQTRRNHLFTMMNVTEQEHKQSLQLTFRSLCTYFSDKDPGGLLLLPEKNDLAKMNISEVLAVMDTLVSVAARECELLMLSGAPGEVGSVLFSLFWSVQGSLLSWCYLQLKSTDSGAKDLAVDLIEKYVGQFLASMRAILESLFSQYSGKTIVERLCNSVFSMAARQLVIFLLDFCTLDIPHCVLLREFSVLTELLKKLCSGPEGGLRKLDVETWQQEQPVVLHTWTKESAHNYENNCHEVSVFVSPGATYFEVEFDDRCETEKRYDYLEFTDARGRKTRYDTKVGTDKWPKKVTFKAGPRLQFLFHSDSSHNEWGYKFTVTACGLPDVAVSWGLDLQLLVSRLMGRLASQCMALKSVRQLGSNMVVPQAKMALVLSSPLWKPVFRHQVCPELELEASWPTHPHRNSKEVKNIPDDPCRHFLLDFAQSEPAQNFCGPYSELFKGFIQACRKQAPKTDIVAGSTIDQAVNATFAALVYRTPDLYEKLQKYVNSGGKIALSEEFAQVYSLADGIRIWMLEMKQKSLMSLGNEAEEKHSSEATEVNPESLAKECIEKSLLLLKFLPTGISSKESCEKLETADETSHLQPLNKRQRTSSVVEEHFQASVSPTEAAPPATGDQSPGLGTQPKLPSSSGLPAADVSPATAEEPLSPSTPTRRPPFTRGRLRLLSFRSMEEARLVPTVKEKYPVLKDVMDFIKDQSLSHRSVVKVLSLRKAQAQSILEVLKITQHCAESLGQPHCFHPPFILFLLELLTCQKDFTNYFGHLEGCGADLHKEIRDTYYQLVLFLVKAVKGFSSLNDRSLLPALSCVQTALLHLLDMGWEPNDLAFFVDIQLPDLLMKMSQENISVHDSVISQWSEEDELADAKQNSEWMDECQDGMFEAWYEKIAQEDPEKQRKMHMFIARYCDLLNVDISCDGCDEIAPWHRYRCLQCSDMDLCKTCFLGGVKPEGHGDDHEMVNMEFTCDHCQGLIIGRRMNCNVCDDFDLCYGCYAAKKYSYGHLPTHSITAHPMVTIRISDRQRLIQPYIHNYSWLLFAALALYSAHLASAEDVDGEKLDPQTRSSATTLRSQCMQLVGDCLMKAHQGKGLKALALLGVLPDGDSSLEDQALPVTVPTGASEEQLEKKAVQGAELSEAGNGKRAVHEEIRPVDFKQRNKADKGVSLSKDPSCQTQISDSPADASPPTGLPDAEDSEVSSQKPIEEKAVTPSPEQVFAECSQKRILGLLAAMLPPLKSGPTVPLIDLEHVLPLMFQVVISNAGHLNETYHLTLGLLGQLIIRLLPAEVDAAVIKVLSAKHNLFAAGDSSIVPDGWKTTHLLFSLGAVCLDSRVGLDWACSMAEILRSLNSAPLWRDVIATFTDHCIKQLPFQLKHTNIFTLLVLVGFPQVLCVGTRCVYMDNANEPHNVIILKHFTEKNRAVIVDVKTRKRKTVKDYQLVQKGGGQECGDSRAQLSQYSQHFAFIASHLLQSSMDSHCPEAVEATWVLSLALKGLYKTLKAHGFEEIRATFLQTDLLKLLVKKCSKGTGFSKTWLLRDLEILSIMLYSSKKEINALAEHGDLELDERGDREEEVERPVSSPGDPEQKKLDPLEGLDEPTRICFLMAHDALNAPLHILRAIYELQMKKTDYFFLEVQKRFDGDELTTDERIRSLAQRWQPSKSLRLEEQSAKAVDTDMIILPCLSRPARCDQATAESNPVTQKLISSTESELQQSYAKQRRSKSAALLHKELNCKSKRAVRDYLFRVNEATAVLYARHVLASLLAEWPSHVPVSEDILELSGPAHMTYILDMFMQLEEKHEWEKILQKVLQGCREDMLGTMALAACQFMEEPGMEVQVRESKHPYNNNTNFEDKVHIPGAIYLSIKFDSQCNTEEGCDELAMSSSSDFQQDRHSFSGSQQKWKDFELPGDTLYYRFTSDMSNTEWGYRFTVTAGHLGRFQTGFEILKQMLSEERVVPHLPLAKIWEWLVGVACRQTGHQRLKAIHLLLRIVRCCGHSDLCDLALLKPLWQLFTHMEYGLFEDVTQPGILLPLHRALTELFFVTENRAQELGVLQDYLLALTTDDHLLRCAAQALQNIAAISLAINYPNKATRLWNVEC
inactive: erlotinib 0.008 | [1] -0.019 | [2] -0.012 | [3] 0.019 | [4] -0.012 | [5] -0.009 | [6] -0.017 | [7] -0.011 | [8] -0.009 | IRAK-1-4 Inhibitor I 0.017 | ibrutinib 0.018 | [9] -0.009 | ralimetinib -0.002 | [10] -0.057 | [11] -0.014 | [12] -0.005 | [13] -0.063 | [14] 0.023 | [15] 0.009 | [16] -0.005

USP3 (UniProt Q9Y6I4)
Sequence of UniProt Q9Y6I4 (Q9Y6I4 whole entry, looked up): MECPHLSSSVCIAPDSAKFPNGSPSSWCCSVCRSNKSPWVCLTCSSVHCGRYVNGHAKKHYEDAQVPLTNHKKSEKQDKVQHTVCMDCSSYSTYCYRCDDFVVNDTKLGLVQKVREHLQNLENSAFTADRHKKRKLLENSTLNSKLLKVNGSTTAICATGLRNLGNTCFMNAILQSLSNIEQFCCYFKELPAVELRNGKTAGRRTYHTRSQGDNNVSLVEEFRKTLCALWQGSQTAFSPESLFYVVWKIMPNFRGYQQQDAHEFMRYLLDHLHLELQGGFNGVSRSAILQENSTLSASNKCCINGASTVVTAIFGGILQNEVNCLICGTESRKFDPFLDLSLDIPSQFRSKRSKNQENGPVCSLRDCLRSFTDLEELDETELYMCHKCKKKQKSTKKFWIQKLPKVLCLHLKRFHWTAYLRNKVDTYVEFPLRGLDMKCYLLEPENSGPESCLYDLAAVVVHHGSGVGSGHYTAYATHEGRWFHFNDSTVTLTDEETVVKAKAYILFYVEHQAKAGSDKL
inactive: erlotinib -0.001 | [1] 0.05 | [2] 0.033 | [3] 0.031 | [4] 0.018 | [5] 0.011 | [6] 0.014 | [7] -0.037 | [8] 0.035 | IRAK-1-4 Inhibitor I -0.044 | ibrutinib 0.01 | [9] 0.048 | ralimetinib 0.042 | [10] -0.027 | [11] 0.014 | [12] 0.024 | [13] 0.011 | [14] -0.014 | [15] 0.016 | [16] -0.025

ZC2HC1A (UniProt Q96GY0)
Sequence of UniProt Q96GY0 (Q96GY0 whole entry, looked up): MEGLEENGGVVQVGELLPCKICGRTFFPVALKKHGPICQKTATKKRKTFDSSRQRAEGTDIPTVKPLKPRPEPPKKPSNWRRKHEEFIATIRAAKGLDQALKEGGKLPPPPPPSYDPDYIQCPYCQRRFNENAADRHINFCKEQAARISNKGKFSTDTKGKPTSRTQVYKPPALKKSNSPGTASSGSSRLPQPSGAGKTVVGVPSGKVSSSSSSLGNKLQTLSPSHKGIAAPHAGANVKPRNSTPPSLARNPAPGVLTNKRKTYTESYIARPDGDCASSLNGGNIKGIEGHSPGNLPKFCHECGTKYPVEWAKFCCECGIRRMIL
inactive: erlotinib 0 | [1] -0.134 | [2] 0.058 | [3] 0.18 | [4] 0.073 | [5] -0.043 | [6] -0.1 | [7] -0.054 | [8] 0.009 | IRAK-1-4 Inhibitor I -0.012 | ibrutinib -0.029 | [9] -0.006 | ralimetinib 0.037 | [10] -0.056 | [11] -0.038 | [12] -0.016 | [13] -0.076 | [14] 0.045 | [15] -0.003 | [16] 0.006

ZC3HC1 (UniProt Q86WB0)
Sequence of UniProt Q86WB0 (Q86WB0 whole entry, looked up): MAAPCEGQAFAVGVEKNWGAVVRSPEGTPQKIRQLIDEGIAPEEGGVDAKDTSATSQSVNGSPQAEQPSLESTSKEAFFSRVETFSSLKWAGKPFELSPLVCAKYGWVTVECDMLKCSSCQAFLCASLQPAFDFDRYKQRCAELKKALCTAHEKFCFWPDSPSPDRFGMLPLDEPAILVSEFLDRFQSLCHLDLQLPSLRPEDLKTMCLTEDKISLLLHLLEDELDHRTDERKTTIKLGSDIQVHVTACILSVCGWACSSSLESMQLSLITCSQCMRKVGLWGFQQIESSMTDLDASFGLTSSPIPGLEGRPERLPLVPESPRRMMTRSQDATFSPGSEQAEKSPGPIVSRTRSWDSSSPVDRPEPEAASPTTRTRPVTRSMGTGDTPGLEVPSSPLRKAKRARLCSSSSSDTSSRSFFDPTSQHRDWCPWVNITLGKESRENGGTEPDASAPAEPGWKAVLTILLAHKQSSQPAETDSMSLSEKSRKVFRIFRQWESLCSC
inactive: erlotinib 0.011 | [1] -0.123 | [2] -0.006 | [3] 0.005 | [4] -0.009 | [5] 0.007 | [6] 0.009 | [7] 0.011 | [8] 0.018 | IRAK-1-4 Inhibitor I -0.003 | ibrutinib -0.021 | [9] 0.013 | ralimetinib 0.033 | [10] -0.004 | [11] -0.003 | [12] 0.012 | [13] 0.004 | [14] -0.002 | [15] 0.006 | [16] 0.013

ZC3H11A (UniProt O75152)
inactive: erlotinib 0.021 | [1] -0.048 | [2] -0.027 | [3] 0.004 | [4] -0.048 | [5] 0.029 | [6] -0.02 | [7] -0.011 | [8] -0.003 | IRAK-1-4 Inhibitor I -0.012 | ibrutinib 0.025 | [9] -0.1 | ralimetinib 0.019 | [10] -0.034 | [11] 0.025 | [12] 0.084 | [13] -0.016 | [14] 0.041 | [15] 0.041 | [16] -0.096

ZNF598 isoform 3 (UniProt Q86UK7)
inactive: erlotinib -0.001 | [1] -0.003 | [2] 0.007 | [3] -0.007 | [4] -0.045 | [5] 0.006 | [6] -0.064 | [7] -0.036 | [8] -0.002 | IRAK-1-4 Inhibitor I 0.029 | ibrutinib 0.032 | [9] -0.007 | ralimetinib -0.001 | [10] -0.017 | [11] 0.013 | [12] 0.019 | [13] 0.005 | [14] -0.001 | [15] -0.004 | [16] 0
